Several values for one entry are separate records, joined by “and”; a condition that tells them apart may be missing. Identical values can stand only once. Results filed as inconclusive are left out. Entries that show only a call come without a potency. A number with no mark means an inactive call. Activity calls are given as the source filed them. The call rests on the fitted dose curve.
Assay: p53 small molecule agonists, cell-based qHTS assay: qHTS cell viability counter screen (AID 1963581); further: nearly all actives have a fitted effect of over 45% in size
Conditions: p53RE-bla HCT-116 viability, ATP luminescence, 16 h; series mostly up to 66 µM; activity change, negative = cytotoxicity: at the top concentration
Excerpt: National Center for Advancing Translational Sciences [NCATS]
Division of Preclinical Innovation [DPI]
U.S. Environmental Protection Agency [EPA]
National Institutes of Environmental Health Sciences [NIEHS]
National Toxicology Program [NTP]
U.S. Food and Drug Administration [FDA]
p53, a tumor suppressor protein, is activated following cellular insult, including DNA damage and other cellular stresses. The activation of p53 regulates cell fate by inducing DNA repair, cell cycle arrest, apoptosis, or cellular senescence. The activation of p53, therefore, is a good indicator of DNA damage and other cellular stresses. The CellSensor p53RE-bla HCT-116 cell line (Invitrogen) contains a stably integrated beta-lactamase reporter gene under control of the p53 response elements. The activation of the reporter gene under culture conditions can be detected by fluorescence intensity. This cell line was used to screen the Tox21 compound library in a 1536-well plate format and to identify agonists that activate the p53 signaling pathway. The cytotoxicity of the Tox21 compound library against the p53 RE-bla HCT-116 cell line was tested in parallel by measuring the intra cellular ATP content in the same wells.
Tox21 Assay Protocol Summary:
The p53RE-bla cells were dispensed at 4,000 cells/5 ul/well in 1536-well black wall/clear bottom plates using a Multidrop dispenser. After the assay plates were incubated at a 37 C/5% CO2 incubator for 5 hours, 23 nL of compounds dissolved in DMSO, positive controls or DMSO only was transferred to the assay plate by a pin tool. The plates were incubated at 37 C for 16 hours. After 1 uL of LiveBLAzerTM B/G FRET substrate was added using a Flying Reagent Dispenser, the plates were incubated at room temperature for 2 hours, and fluorescence intensity was measured by an Envision plate reader. For cell viability readout that measures cytotoxicity, 4 ul/well of CellTiter-Glo reagent was added into the assay plates using a Flying Reagent Dispenser. After 30 min incubation at room temperature, the luminescence intensity in the plates was measured using a ViewLux plate reader.
Potency means the concentration at half of the fitted maximal effect.

Row | SMILES | Potency | activity change, negative = cytotoxicity
1 | C=C(C)CC(C)(C)C | inactive | –
2 | C=CC(=O)NC(C)(C)CS(=O)(=O)O | inactive | –
3 | CCCCOCCO | inactive | –
4 | CCCCCCCCCCCO | inactive | –
5 | O=S1(=O)CC=CC1 | inactive | –
6 | O=C(OCCOCCOC(=O)c1ccccc1)c1ccccc1 | inactive | –
7 | O=C(O)C(=O)O | inactive | –
8 | CC(C)Cc1ccccc1 | inactive | –
9 | Nc1ccc(S(N)(=O)=O)cc1 | inactive | –
10 | CC[Si](OC(C)=O)(OC(C)=O)OC(C)=O | inactive | –
11 | CN/C(=C\[N+](=O)[O-])NCCSCc1csc(CN(C)C)n1 | inactive | –
12 | NC(=O)/N=N/C(N)=O | inactive | –
13 | CC(=O)CCc1ccccc1 | – | -5.19%
14 | CCCCCCCCCCCCCCCC(=O)O | inactive | –
15 | CCc1cccc(O)c1 | inactive | –
16 | CCc1nc(N)nc(N)c1-c1ccc(Cl)cc1 | 13.1 µM (active) | –
17 | O=C(O)CS | inactive | –
18 | CCCCC(CC)COC(=O)/C=C\C(=O)OCC(CC)CCCC (stereo not given) | inactive | –
19 | CC(=O)OCc1ccc2c(c1)OCO2 | inactive | –
20 | OC[C@@H](O)[C@H](O)[C@H](O)[C@@H](O)CO | inactive | –

Row | SMILES | Potency | activity change, negative = cytotoxicity
21 | CCCCOCCOC(=O)c1ccccc1C(=O)OCCOCCCC | inactive | –
22 | Cc1c(OCC(F)(F)F)ccnc1CS(=O)c1nc2ccccc2[nH]1 (stereo not given) | inactive | –
23 | CCCCC(C=O)CC (stereo not given) | inactive | –
24 | CCCCCCCCCCCCOC(=O)c1cc(O)c(O)c(O)c1 | 40.6 µM (active) and 40.8 µM (active) | –
25 | C[C@](N)(Cc1ccc(O)c(O)c1)C(=O)O | inactive | –
26 | F[B-](F)(F)F | inactive | –
27 | O=C(O)CC(C(=O)O)C(CC(=O)O)C(=O)O (stereo not given) | inactive | –
28 | C/C=C/C(=O)N(CC)c1ccccc1C | inactive | –
29 | OC[C@@H](O)[C@@H](O)[C@H](O)[C@H](O)CO | inactive | –
30 | CC(=O)c1ccccc1 | inactive | –
31 | C[C@H]1C[C@@H]2[C@H]([C@@H](O)C[C@@]3(C)[C@H]2CC[C@]3(O)C(=O)CO)[C@@]2(C)C=CC(=O)C=C12 | inactive | –
32 | CC1(C)O[C@@H]2[C@@H](CO[C@@]3(COS(N)(=O)=O)OC(C)(C)O[C@@H]23)O1 | inactive | –
33 | CCC(O)OCCCOC (stereo not given) | inactive | –
34 | Cc1cc(C)c(O)c(C)c1 | inactive | –
35 | NCCN | inactive | –
36 | Cc1cc(C)nc(NS(=O)(=O)c2ccc(N)cc2)n1 | inactive | –
37 | C[N+](C)(C)CCCCCC[N+](C)(C)C | – | 4.78% [at 30.3 µM]
38 | OCCO | inactive | –
39 | C[C@H]1C[C@H]2[C@@H]3CCC4=CC(=O)C=C[C@]4(C)[C@@]3(F)[C@@H](O)C[C@]2(C)[C@@]1(O)C(=O)CO | inactive | –
40 | C#C[C@]1(O)CC[C@H]2[C@@H]3CCc4cc(OC)ccc4[C@H]3CC[C@@]21C | inactive | –

From PubChem BioAssay (Tox21)
